Test [1] can be described thus: NCI Yeast Anticancer Drug Screen. Data for the rad50 strain (AID 155).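 Also: 0% = growth of vehicle-only cultures of the same strain.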 Particulars: S. cerevisiae rad50 strain growth inhibition; at 50.0 µM; active compounds read high. The procedure, abridged:
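Vehicle-treated cultures provide the reference for the growth inhibition reported for compound-exposed, repair-deficient yeast.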

Test [2] in a line: NCI Yeast Anticancer Drug Screen. Data for the mec2-1 strain (AID 157). Particulars: S. cerevisiae mec2-1 strain, at 50.0 µM, active compounds read high. The procedure, abridged: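 Yeast mec2-1 mutant treated with compound. Readout: growth inhibition vs vehicle controls.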
Test [3] can be described thus: NCI Yeast Anticancer Drug Screen. Data for the sgs1 mgt1 strain (AID 161).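 Also: 0% = growth of cultures given vehicle only.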 As to conditions: S. cerevisiae sgs1 mgt1 strain, at 50.0 µM, active compounds read high. In a few lines: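 Mutant yeast exposed to compound; growth scored against vehicle-only wells.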
The nature of test [4]: NCI Yeast Anticancer Drug Screen. Data for the cln2 rad14 strain (AID 165).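 Also: 0% = growth equal to vehicle treated cultures.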 As to conditions: S. cerevisiae cln2 rad14 strain, at 50.0 µM, active compounds read high. The procedure, abridged:
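cln2 rad14 yeast strain; compound exposure; growth inhibition read vs vehicle controls.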

A short description of test [5]: NCI Yeast Anticancer Drug Screen. Data for the bub3 strain (AID 167). Particulars: S. cerevisiae bub3 mutant strain, at 50.0 µM, active compounds read high. The procedure, abridged: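 Mutant yeast screening strain plus compound; vehicle-treated cultures serve as the 0% inhibition reference.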
A short description of test [6]: NCI Yeast Anticancer Drug Screen. Data for the mlh1 rad18 strain (AID 175). Particulars: S. cerevisiae mlh1 rad18 strain growth inhibition; at 50.0 µM; active compounds read high. The procedure, abridged:
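Yeast w/ defined DNA-repair lesions; compound exposure; growth vs vehicle controls → % inhibition.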

Compounds without any hit were thinned out: in the full panel of roughly 79,000, 15% have a hit. Values without a mark were called inactive. Calls of active or inactive are those of the source. Rule as the data show it: active = growth inhibition above about 70%; inactive = the rest.

As for `C=C(C)C(O)C(O)C(=C)C` (configuration not stated), the growth inhibition was -6.35% in test [1]; -17.8% in test [2]; -15.6% in test [3]; -1.7% in test [4]; 12.9% in test [5]; -4% in test [6].
In the case of `Cc1cccc(-c2nnc(N)o2)c1[N+](=O)[O-]`, the growth inhibition was -36% in test [1]; -9.6% in test [2]; -10.6% in test [3]; 1.75% in test [4]; -11.4% in test [5]; -16.4% in test [6].
As for `O=C(O)c1nc(Cl)c(Cl)[nH]c1=O`, the growth inhibition was -15.3% in test [1]; -29.6% in test [2]; 8.6% in test [3]; -65.6% in test [4]; 2.5% in test [5]; 3.6% in test [6].
Regarding `CCCCCCCCCCCCCCCCC[CH2][Sn]([Cl])([CH2]CCCCCCCCCCCCCCCCC)[CH2]CCCCCCCCCCCCCCCCC`, the growth inhibition in test [1] was 9.15%; in test [2], -1.2%; in test [3], -16.7%; in test [4], -2.55%; in test [5], -2.1%; in test [6], -13.7%.
Consider `C=CCOc1c(C)cc(C)cc1C`, for which the growth inhibition is 5.3% in test [1]; -17.4% in test [2]; -5.95% in test [3]; -16.3% in test [4]; -14.8% in test [5]; -6.85% in test [6].
Consider `O=c1[nH]c2cccccc-2c1-c1nc2ccccc2[nH]1`, for which the growth inhibition is 40.6% in test [1]; 15.2% in test [2]; 33.6% in test [3]; 19.5% in test [4]; 16.7% in test [5]; 8.95% in test [6].
`CCOC(=O)C(NC(C)=O)C(=O)OCC`: the growth inhibition in test [1] is -3.4%; in test [2] it was 10.2%; in test [3], 3.5%; in test [4], -12.6%; in test [5] it was -7.15%; in test [6] it was -16.4%.
For `Cc1cc(S(=O)(=O)NC(=NCC(=O)NN)NN)c(S)cc1Cl`, the growth inhibition in test [1] is -9.85%; in test [2] it was 2.65%; in test [3] it was -16.6%; in test [4], -6.95%; in test [5] it was 1.3%; in test [6] it was 15.4%.
On to `COC(=O)c1nc(=S)[nH]c(C(=O)OC)c1C(=O)c1ccccc1`, for which the growth inhibition is -25.9% in test [1]; -12.9% in test [2]; -27.4% in test [3]; 36% in test [4]; -25.4% in test [5]; -16.4% in test [6].
Regarding `COc1ccc2oc3c(ccc[n+]3C)c(=O)c2c1`, the growth inhibition in test [1] was -22.9%; in test [2], -14.7%; in test [3], -12.1%; in test [4] it was 10.9%; in test [5], -2.9%; in test [6] it was -16.9%.
As to `CC(=O)[O-].[Mn+3].[O-]c1ccccc1C=NCCNCCN=Cc1ccccc1[O-]`, the growth inhibition in test [1] is 17.9%; in test [2] it was 8.1%; in test [3] it was 49.6%; in test [4], -7.35%; in test [5], 8.3%; in test [6] it was 51.1%.
For the molecule `CCC(=O)NN(C(C)=O)c1ccccc1`, the growth inhibition is 10.3% in test [1]; -21.4% in test [2]; 6.4% in test [3]; -16.2% in test [4]; 8.8% in test [5]; 18.9% in test [6].
For the molecule `COc1ccc(Cl)cc1C(O)CN1CCCCC1` (configuration not stated), the growth inhibition in test [1] is -8.35%; in test [2], -11.9%; in test [3] it was -11.2%; in test [4] it was -37.5%; in test [5], 0.45%; in test [6] it was -6.3%.
For the molecule `COc1cccc(NC(=O)CC(=O)N/N=C/c2ccc(N(CCC#N)CCC#N)c(I)c2)c1`, the growth inhibition in test [1] was 29.6%; in test [2], 8.95%; in test [3], 7.7%; in test [4] it was 9.55%; in test [5] it was -5.55%; in test [6], 28.7%.
For `CCCCC(=O)N/N=C/c1c[nH]c2ccc(Br)cc12`, the growth inhibition in test [1] was 4.3%; in test [2], 6.05%; in test [3], -9.1%; in test [4], 0.85%; in test [5] it was 12.9%; in test [6], 0.05%.
For `Nc1nc(N)nc(SCC(=O)O)n1`, the growth inhibition in test [1] is 8.55%; in test [2], -23.2%; in test [3], 2%; in test [4], 3.15%; in test [5], -2.05%; in test [6] it was 14.9%.
On to `O=[N+]([O-])c1cc2ccccc2nc1-c1ccccc1`, for which the growth inhibition in test [1] is 15.6%; in test [2] it was 4.2%; in test [3], -0.55%; in test [4], 6.95%; in test [5], 7.2%; in test [6], 6.15%.
Turning to `NCCCCCC(=O)O`, the growth inhibition in test [1] is -37.5%; in test [2], -25.4%; in test [3], -17.6%; in test [4] it was 8.2%; in test [5] it was -22%; in test [6], -8.4%.
Regarding `Cc1cc2ccccc2c2cc3ccccc3cc12`, the growth inhibition in test [1] is -2.35%; in test [2], -6.4%; in test [3] it was 8.45%; in test [4] it was 11.8%; in test [5], -2.05%; in test [6], 7.75%.
Turning to `Nc1nn2c(nc(N)c3c(N)[nH]nc32)c1N=Nc1ccc(Br)cc1`, the growth inhibition in test [1] is -1.35%; in test [2] it was 11.8%; in test [3] it was -4.95%; in test [4], 10.2%; in test [5], 13.2%; in test [6], 0.1%.
Turning to `Nc1nc(=O)[nH]nc1SCc1ccccc1`, the growth inhibition was 39.2% in test [1]; 0.1% in test [2]; 1.05% in test [3]; 2.45% in test [4]; 10% in test [5]; 10.5% in test [6].
Turning to `O=C(NN1C(=O)CS(=O)(=O)C1c1ccccc1F)c1ccncc1` (configuration not stated), the growth inhibition is -8% in test [1]; -4.4% in test [2]; 8.3% in test [3]; -9.35% in test [4]; -0.1% in test [5]; 7.75% in test [6].
On to `O=C(CC(C(=O)c1cccs1)c1ccsc1)c1ccc(Cl)s1` (configuration not stated), for which the growth inhibition in test [1] was -5.35%; in test [2] it was -15%; in test [3], -11.1%; in test [4], 4.2%; in test [5], -2.2%; in test [6] it was -5.05%.
For `CCOC(=O)NC(NC(=O)OCC)c1ccc(C(NC(=O)OCC)NC(=O)OCC)cc1`, the growth inhibition in test [1] is 30.9%; in test [2] it was 13.2%; in test [3], 5.45%; in test [4] it was 5%; in test [5], 2.8%; in test [6] it was 7.9%.
As for `Cc1ccc(NC(=O)c2cc3ccccc3c(N=Nc3ccccc3O)c2O)c(C)c1`, the growth inhibition was -11.9% in test [1]; 5.4% in test [2]; 9% in test [3]; 9.85% in test [4]; 12.6% in test [5]; 10.7% in test [6].
For the molecule `O=C1c2ccccc2-c2cc(Cl)c(Cl)cc21`, the growth inhibition is 13.4% in test [1]; 2.1% in test [2]; 13.7% in test [3]; 17.1% in test [4]; -1.8% in test [5]; -22.2% in test [6].
As for `C1=C(c2ccccc2)OC(c2ccccc2)=C(c2ccccc2)[P+]1(c1ccccc1)c1ccccc1`, the growth inhibition was 99.5% (active) in test [1]; 99.7% (active) in test [2]; 99.7% (active) in test [3]; 99.7% (active) in test [4]; 99.5% (active) in test [5]; 99.5% (active) in test [6].
As for `NC(=O)Nc1ccc2[nH]c(=O)c3ccccc3c2c1`, the growth inhibition in test [1] was 7.4%; in test [2] it was -3.35%; in test [3], 17.2%; in test [4], 0.6%; in test [5], -7.15%; in test [6] it was 1.45%.
For the molecule `CCSCN1CCN(CSCC)CC1`, the growth inhibition was 1.35% in test [1]; 1.15% in test [2]; 3.5% in test [3]; 27.5% in test [4]; -11.9% in test [5]; -5.05% in test [6].
As to `COc1cc(C)cc2c(-c3c(OC(C)=O)cc(OC(C)=O)c4c3C[C@H](C)N(C(C)=O)[C@H]4C)cc(-c3cc(-c4c(OC(C)=O)cc(OC(C)=O)c5c4C[C@H](C)N(C(C)=O)[C@H]5C)c4cc(C)cc(OC)c4c3O)c(O)c12`, the growth inhibition in test [1] is 41%; in test [2], 31.5%; in test [3], 34.5%; in test [4], 7.65%; in test [5], -44%; in test [6] it was 16.4%.
On to `CCOC(=O)C(/C=N\c1[nH]ncc1C#N)=C(/C(=O)OCC)c1ccc(O)cc1`, for which the growth inhibition was 4.55% in test [1]; 5.9% in test [2]; -13.7% in test [3]; -21.2% in test [4]; -3% in test [5]; 15.4% in test [6].
Take `Nc1cccc(N2N=C(C(=O)O)CC2=O)c1`: the growth inhibition in test [1] is -7%; in test [2] it was -19.8%; in test [3], -40.9%; in test [4], -12.7%; in test [5] it was -2.7%; in test [6], -15.6%.
In the case of `CC(C)=CC1C(C(=O)O)C1(C)C` (configuration not stated), the growth inhibition is 5.55% in test [1]; -13.2% in test [2]; 3.35% in test [3]; -2.95% in test [4]; 8.4% in test [5]; 10.2% in test [6].
On to `Cc1ccc(N)cc1S(=O)(=O)O`, for which the growth inhibition was 29.8% in test [1]; -10.6% in test [2]; -9.45% in test [3]; -14.8% in test [4]; 3% in test [5]; 21.6% in test [6].
Turning to `CCCCOCCOCCOC(=O)C(C)O` (configuration not stated), the growth inhibition was -5.6% in test [1]; -4.7% in test [2]; -3.95% in test [3]; 5.1% in test [4]; -7.25% in test [5]; -14% in test [6].
With `COC(=O)C(=O)C(/C=N/C(=S)Nc1ccc(S(=O)(=O)Nc2nccs2)cc1)=C(\O)c1c(C)[nH]c2ccccc12`, the growth inhibition in test [1] was 39.1%; in test [2], 23.8%; in test [3] it was 35%; in test [4], 5.2%; in test [5], 35.9%; in test [6], 29.8%.
Turning to `CCOC(=O)C1=C(C(=O)c2cccc3ccccc23)C(c2cccc([N+](=O)[O-])c2)C(C(=O)c2cccc3ccccc23)=C(C(=O)OCC)N1`, the growth inhibition was -12.9% in test [1]; -7.75% in test [2]; 13.7% in test [3]; -26.3% in test [4]; -45.6% in test [5]; -25.2% in test [6].

The record behind these values is PubChem BioAssay (NCI).
